# Measurements: the supplement of paper PMC6555819
# System: VDR:RXRa (NR concentration 270 nM, RXRa partner concentration 90 nM)
# Experiment: PBM binding z-score (relative to random genomic background probes); higher = stronger binding; sequences stand for … in GC…GCGATTGACAGCGTAGAATGAAGG
# Method: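 Protein-binding microarray (Agilent 4x180K custom design, double-stranded 60-nt probes: 5' GC cap, 34-nt variable region, 24-nt constant primer region; full probe sequence given). Purified or IVT nuclear receptor:RXRα heterodimers (3:1 NR:RXRα, mostly 270:90 nM) or homodimers were incubated for 1 h in PBS with 2% milk and no ligand, then detected with Alexa488 antibodies. Fluorescence from o1-orientation probes (~5 replicates averaged) was converted to z-scores against 500 random hg19 background probes. Variable regions are seed direct-repeat (DR0–DR5) sites, all their single-nucleotide variants and half-site ablations.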
row,Sequence,PBM binding z-score
1,TCATATAGGTAAACAGGTGAAAGTGCGTAAGTTA,1.29
2,AGAACGAGGGCGATGAGTTGATAGCACGGGTGGC,3.12
3,GCTGCTAGGTCAACTGCTGGTCAGCTAAAGCTCG,1.38
4,GCTTGTTGGTCAGTAAAAGGTCACACACCGGTCG,3.86
5,CCTATTATTTGACCATAAGGGCAACCGAAGCTCG,1.28
6,ACAGAGAGGTGATGAAGGTAACTCAGGCTATCAT,0.7
7,TCATATAGGTAAAAGGTGACAGTCGGTGTGGTAA,1.35
8,GGAACGAGGGCCAAGTTGATAGCATCTGTCGACG,-0.379
9,CGTCCAAGGGCAAAGGTCAGTGAAGAGATGACGG,3.89
10,GCTTACGGGTCAAAGGTTATAGCTTGAATAGAAT,5.25
11,TCGAGTACGTTAGGGGCATTCAGAATGGCGTCGA,2.6
12,CCAACTAGGTCACCGGAAGGTCAAAGTCCGCATG,5.87
13,TAGCCTAGGTCATGGGCCGGTATACCACGCGAAC,2.18
14,TCTGGTAGATCAACAGGAGGTTAAGAAAGATCGA,0.61
15,TCATATATGTAAATGCTAGGTGAAAGTCCGATCT,0.934
16,ATCTCGAGGTAAAGTTCAGTGAAAGATCGATAGA,1.64
17,ATATGTAGGTTACATCTGGGTCATTCAGGCTATG,3.04
18,CTGACTGGGGCATAAGGTTACCATAAGCCAGCCC,0.451
19,CCTAGTTGGTCAAAGTCACACACGCTATAGGTAC,0.996
20,GGAACGAGGGAAAAGTTGATAGCATCTGTCGACG,-0.649

row,Sequence,PBM binding z-score
1,CGAACTAGGTCATTAACAGGACAGTGAATAGTAA,1.77
2,CGAACTAGGTCAGAACAGAACAGTGAAGGATGAT,-0.0419
3,TCGAGTAGGTTACCAATGGGGCAGTCAGCTTTCT,-0.0931
4,CCTACTGGGCCATCAGGTCATTGATATCAACGTT,1.81
5,GGAACGAGGGCAAAGTTGATAGCATCTGTCGACG,1.23
6,CGAACTAGGTCAGAACAGGACAGTGGAGGATGAT,0.581
7,AATCCAGGGTCATCGTAGGCCAGAGTACGCACAG,5.32
8,CGAACTAGGTCAGAACAAGACAGTGAAGGATGAT,0.215
9,CCTACTGGTCCAAAGGTCATTGATTCCAATGCTC,4.83
10,TCTATTAGTTCATTAGGGCAACCGAAACAGCGGA,2.2
11,AGAATGAGGCTATTAAGATCAGGGAATTGCGGTC,-0.0838
12,CGAACGAGGGCATGCGTTGATAGCAAATGCCGAT,0.672
13,TCTGCTAGGTTAACGATGGTCAGCTAATCTGCTA,-0.0905
14,TCATATAGGTAAAAAGGTGAAAGTCCGTAAGTTA,1.61
15,ACTATTAGTTGAGACTAGGGCAACCGATAGGTTG,-0.386
16,ATATGTAGGTTAGCTGGGGTCATTGAGACTAGGC,5.95
17,TTATATAGGTAAAAGGTGAAAGTCGGTGTGGTAA,1.4
18,GTACCAGGGTGAATAGGTCGTTGATGAGTAGGCG,1
19,AGTCAAAGTTCAGGTCGAGGTAACGTAAAGCACG,3.41
20,CGTCCAAGGTCAACGGTCAGTGAAGAGATGACGG,4.18
